# Test results from paper PMC5540273 (PLoS ONE, 2017).
# Test system: EPHA7
# Settings: concentration: 1 μM,replicates: in singlicate; n = 1
# 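Further: KINOMEscan kinase panel screen.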
row,Structure (SMILES),%Inh
1,CNC(=O)c1ccccc1Nc1nc(Nc2cccc(CS(C)(=O)=O)c2)ncc1C.O=CO [GSK1520489],96.6%
2,O=C(Nc1n[nH]c2cc(-c3ccco3)ccc12)C1CC1 [SB-737447],0%
3,CSc1nccc(-c2c(-c3ccc(F)cc3)ncn2CCCN2CCOCC2)n1.Cl [SB-217146],0%
4,COc1cccc(CNC(=O)NC2CCN(c3ccnc(Nc4cc(OC)c(OC)c(OC)c4)n3)C2)c1 (stereo not shown) [GSK1379765],6%
5,Cn1cc(-c2cccc3c(N)c(C(N)=O)nnc23)cn1,6%
6,Cc1ccc(Nc2ccnc(Nc3ccc4c(c3)CS(=O)(=O)C4)n2)cc1O.Cl [GW579362],44%
7,CC(C(=O)NC1CCN(c2ccnc(Nc3ccc(F)cc3)n2)C1)c1ccc(Cl)cc1 (stereo not shown) [GSK1379713],5%
8,COc1cc2c(Nc3ccc(NC(=O)c4ccccc4)cc3)ncnc2cc1OCCCN1CCOCC1 [GSK301329],6%
9,N#Cc1cccc(C(=O)NC2CCN(c3ccnc(Nc4ccc(F)cc4)n3)C2)c1 (stereo not shown) [GSK1379708],0%
10,CN1CCN(CCCNc2nccc(-c3c(-c4ccc(F)cc4)nn4cc(C(N)=O)ccc34)n2)CC1 [GW622475],8%
11,O=C(Nc1cccc(C(F)(F)F)c1)c1cccc(Oc2ccc3nccn3n2)c1,5%
12,COC(=O)Nc1nc2cc(Oc3ccc(NC(=O)Nc4cc(C(F)(F)F)ccc4Cl)cc3)ccc2[nH]1.Cl [GW697465],84%
13,Cn1ccc2ncnc(Oc3ccc(NC(=O)Nc4ccnc(C(F)(F)F)c4)c(Cl)c3)c21,6%
14,Cc1cccc2c(-c3ccncc3)c(-c3ccc(F)cc3)nn12.Cl [GW461487],9%
15,COc1cccc(C2=C(Nc3cccc(Cl)c3)C(=O)NC2=O)c1 [SB-341556],7%
16,OCCn1cc(-c2cnc3nnn(Cc4ccc5ncccc5c4)c3n2)cn1,0%
17,CC(=O)c1c(-c2ccncc2)[nH]c(-c2ccncc2)c1C [GW493036],1%
18,Cn1ccc2ncnc(Oc3ccc(NC(=O)Nc4cncc(C(F)(F)F)c4)c(Cl)c3)c21,74%
19,O=c1[nH]cc(-c2ccc(O)cc2)c2sc(-c3ccncc3)cc12 [GSK1033723],0%

row,Structure (SMILES),%Inh
1,COC(=O)c1cccc(NC(=O)NC2CCN(c3ccnc(NCc4ccc(F)cc4)n3)CC2)c1 [GSK1379860],18%
2,Cn1ccc2ncnc(Oc3ccc(NC(=O)Nc4cccc(C(F)(F)F)c4)c(F)c3)c21,93.8%
3,Cl.c1ccc(Oc2ccc(Nc3ccnc4cc(-c5ccc(CN6CCNCC6)o5)ccc34)cc2)nc1 [GW567142],0%
4,CS(=O)(=O)c1cccc(CNc2nc(Nc3ccc4c(c3)[C@@H]3C[C@@H]4CNC3=O)ncc2C(F)(F)F)c1,63%
5,C[C@@H](Oc1cc(-n2cnc3ccc(-c4ccncc4)cc32)sc1C(N)=O)c1ccccc1Cl [GSK483724],14%
6,CCOC(=O)N1CCC(n2cnc(-c3ccc(F)cc3)c2-c2ccnc(N)n2)CC1 [SB-219952],1%
7,Cn1ccc2ncnc(Oc3ccc(NC(=O)Nc4cc(C(C)(C)C)on4)c(Cl)c3)c21,90%
8,Cc1n[nH]c2cc(Nc3ccnc(Nc4cccc(CN5CCOCC5)c4)n3)ccc12 [GW682569],0%
9,NC(=O)c1ccc(-c2cc3ncnc(SCC(=O)O)c3s2)cc1,0%
10,Cc1ccc(CC(=O)N2CCc3cc(-c4cn(C)c5ncnc(N)c45)ccc32)cc1 [GSK2634758],4%
11,COc1ccc(Nc2nccc(N3CCC(NC(=O)c4cccc(C#N)c4)C3)n2)cc1 (stereo not shown) [GSK1379730],3%
12,Cn1ccc2ncnc(Oc3ccc(NC(=O)Nc4cccc(C(F)(F)F)c4)c(Cl)c3)c21,82%
13,O=C(Nc1ccccc1)c1cccc(Oc2ccc3nccn3n2)c1,0%
14,Cn1ccc2ncnc(Oc3ccc(NC(=O)Nc4cnn(C(C)(C)C)c4)c(Cl)c3)c21,27%
15,CCn1c(-c2nonc2N)nc2cncc(CNC3CCNCC3)c21.Cl [SB-747651],9%
16,COc1cc2nccc(Nc3ccc(Oc4ccccc4)cc3)c2cc1OC.Cl [GI261656],0%
17,Cl.Cl.NC[C@H](CC1CCCCC1)NC(=O)c1ccc(-c2ccnc3[nH]ccc23)s1 [GSK1581428],14%
18,Cc1cccc(-c2nc(Nc3ccncc3)c3sccc3n2)n1 [GW869641],6%
